# Experimental data published in PubChem BioAssay (NCI).
# The panel holds about 83,000 compounds, 20% with a hit somewhere; the sample as a whole holds those more often.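 Values shown are percent growth following 48 h exposure of cells in 96-well plates to a single concentration of compound; below 10 was considered active.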 A number with no mark means an inactive call. Active and inactive are the calls of the source.
# Key:
# Experiment in all cases: NCI-60 one-dose screen, 48 h (100 = growth as untreated, 0 = no growth, -100 = all killed)
# Conditions in all cases: 10 µM unless noted
# HCT-15 colon = tested on: HCT-15 colon
# HT29 colon = tested on: HT29 colon
# SNB-75 CNS = tested on: SNB-75 CNS
# SNB-19 CNS = tested on: SNB-19 CNS
# U251 CNS = tested on: U251 CNS
# PC-3 prostate = tested on: PC-3 prostate
# SK-MEL-5 melanoma = tested on: SK-MEL-5 melanoma
# UACC-62 melanoma = tested on: UACC-62 melanoma
# LOX IMVI melanoma = tested on: LOX IMVI melanoma
# SK-MEL-28 melanoma = tested on: SK-MEL-28 melanoma
# SK-MEL-2 melanoma = tested on: SK-MEL-2 melanoma
# EKVX NSCLC = tested on: EKVX NSCLC
# SN12C renal = tested on: SN12C renal
# UO-31 renal = tested on: UO-31 renal
# TK-10 renal = tested on: TK-10 renal
# ACHN renal = tested on: ACHN renal
# CAKI-1 renal = tested on: CAKI-1 renal
# A498 renal = tested on: A498 renal
# CCRF-CEM leukemia = tested on: CCRF-CEM leukemia
# MOLT-4 leukemia = tested on: MOLT-4 leukemia
SMILES,growth (HCT-15 colon),growth (HT29 colon),growth (SNB-75 CNS),growth (SNB-19 CNS),growth (U251 CNS),growth (PC-3 prostate),growth (SK-MEL-5 melanoma),growth (UACC-62 melanoma),growth (LOX IMVI melanoma),growth (SK-MEL-28 melanoma),growth (SK-MEL-2 melanoma),growth (EKVX NSCLC),growth (SN12C renal),growth (UO-31 renal),growth (TK-10 renal) [%],growth (ACHN renal),growth (CAKI-1 renal),growth (A498 renal),growth (CCRF-CEM leukemia),growth (MOLT-4 leukemia)
Cc1c2c(cc3c1[nH]c1ccccc13)C=NCC2,95.1%,61.2%,84%,93.4%,92.5%,91%,88.1%,107%,87.4%,118%,109%,80%,90.8%,80%,113,96.9%,92.9%,71.7%,75.9%,83.3%
COc1cc(/C=C/c2cc(/C=C/c3ccc(O)c(OC)c3)n(C(=O)Nc3ccc(F)c(Cl)c3)n2)ccc1O,6.64% (active),-33.6% (active),-12.6% (active),4.42% (active),-1.59% (active),-14.3% (active),-73.9% (active),-37.4% (active),-20.9% (active),7.89% (active),-25% (active),-17.7% (active),2.06% (active),-17% (active),24,5.73% (active),-39.1% (active),-13.6% (active),0.872% (active),-17.7% (active)
COc1ccc(CNc2c3ccccc3nc3ccccc23)cc1F,11%,12.2%,42.5%,28%,26.9%,30.4%,36.5%,42.4%,1.25% (active),46.7%,45.1%,26.1%,25.9%,13.5%,36.1,10.9%,21.3%,-6.26% (active),29.6%,8.92% (active)
CS(=O)(=O)c1ccc(C(=O)N/N=C/c2ccc3c(c2)OCO3)cc1,100%,88.9%,94.4%,98.5%,92.3%,92%,106%,98%,96.5%,114%,89.1%,100%,99.2%,96.3%,106,105%,93%,94.6%,87%,70.8%
CC1=C(/C=C/C(C)=C/C=C(C(=O)O)\C(C)=C\C(=O)O)C(C)(C)CCC1,105%,96.8%,87.5%,97.8%,94.6%,91.3%,111%,96.9%,94.9%,114%,94.7%,124%,92%,92.7%,98,99.9%,117%,91.2%,93.3%,86.3%
O=C(/C=C/c1ccc(F)cc1)N1CCN(C(=O)/C=C/c2ccc(C(F)(F)F)cc2)CC1,104%,101%,119%,103%,107%,117%,98.9%,96.6%,111%,106%,118%,93.1%,106%,89.7%,105,115%,97.3%,130%,103%,115%
c1csc(-c2cnc3nonc3n2)c1,89.7%,91.2%,79.8%,81.6%,88%,66.3%,87.9%,79.3%,62.6%,104%,105%,101%,86.7%,66.5%,128,85.7%,90.3%,88.1%,79.7%,78.9%
C#C[C@]1(O)CC[C@H]2[C@@H]3CC=C4c5sc(-c6cccc(Br)c6)nc5CC[C@]4(C)[C@H]3CC[C@@]21C,61.7%,83.1%,59%,84.6%,70.9%,57.2%,99.9%,89.9%,71.6%,54.7%,98.2%,80.1%,96.3%,62.6%,97.7,83.3%,35%,71.7%,61.4%,58%
